The whole screen tested about 1,900 compounds, of which about 250 (13%) were called active. Roughly 4% stayed inconclusive and do not appear here. A selection follows. Measured potencies and affinities stand elsewhere. Values without a mark were called inactive.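 The calls were made as follows: active = fitted curve reaches 40% rescue activity at or below the top valid dose, in every test run; inconclusive = test runs disagree, some active and some inactive; inactive = every run misses the threshold or moves the wrong way.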
assay: suppressors of statin myotoxicity in myotubes, dose response, cell-based, C2C12 myotubes, ATP luminescence, cherry pick (AID 624405); settings: C2C12 myotubes + simvastatin, 48 h, scaled: DMSO wells 0, geranylgeraniol wells 100; series mostly up to 19.5 µM; rescue activity (ATP increase): at the top concentration;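 also: myotubes are challenged with simvastatin at 10 µM to lower ATP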

Row | Structure (SMILES) | rescue activity (ATP increase)
1 | C[C@H]1CN([C@@H](C)CO)C(=O)Cc2cc(NC(=O)c3ccncc3)ccc2O[C@@H]1CN(C)C(=O)Nc1cccc2ccccc12 | 2.64% [at 21 µM]
2 | C[C@H](CO)N1C[C@H](C)[C@@H](CN(C)S(=O)(=O)c2ccc(Cl)cc2)OCCCC[C@H](C)Oc2ccc(NS(C)(=O)=O)cc2C1=O | -2.17%
3 | C[C@H](CO)N1C[C@H](C)[C@@H](CN(C)Cc2ccc(Cl)c(Cl)c2)Oc2ccc(NC(=O)Cc3ccccc3)cc2CC1=O | 31.3%
4 | C[C@H]1CN([C@@H](C)CO)C(=O)c2cc(C3=CCCCC3)cnc2O[C@H]1CN(C)C(=O)c1ccccn1 | -12.9%
5 | Cc1cc(NC(=O)c2ccc(N3C(=O)CCC3=O)cc2)no1 | 20.2%
6 | COc1ccc(Cl)cc1C(=O)n1nc(C)cc1C | 0.34%
7 | COc1cc(C)ccc1OCCCOc1cc(C)ccc1Cl | 12.3%
8 | C[C@@H]1CN([C@@H](C)CO)C(=O)Cc2cc(NC(=O)CCC(F)(F)F)ccc2O[C@H]1CN(C)Cc1ccc(Oc2ccccc2)cc1 | 34.1%
9 | Cc1ccc(-c2nc3ccccc3[nH]2)cc1NC(=O)c1ccco1 | -123%
10 | CCc1c(C)sc(NC(=O)c2ccco2)c1C(=O)N1CCCCC1 | 11.7%
11 | C[C@H](CO)N1C[C@H](C)[C@@H](CN(C)Cc2ccc(-c3ccccc3)cc2)Oc2ccc(NC(=O)Cc3cn(C)c4ccccc34)cc2CC1=O | 16.5%
12 | C[C@@H]1CN([C@H](C)CO)C(=O)c2cccc(NS(=O)(=O)c3cccs3)c2O[C@@H]1CN(C)Cc1ccc(Oc2ccccc2)cc1 | 37.4%
13 | Cc1cc(C(=O)CSc2nnnn2-c2ccccc2)c(C)n1CCc1ccccc1 | -34.3%
14 | CC1Cc2ccccc2N1C(=O)C1CCN(S(=O)(=O)Cc2ccccc2)CC1 (centres undefined) | 13.7%
15 | CCOC(=O)c1ccc(-c2c(C(=O)OCC)oc3cc(O)c(CC)cc3c2=O)o1 | 25.6%
16 | Cc1cccc(C(=O)N2CCC(n3nnc4cc(F)ccc43)CC2)c1 | -54.9%
17 | Cc1cccc(C)c1NC(=O)c1nc(S(=O)(=O)Cc2ccccc2)ncc1Cl | -777%
18 | CCC(NS(=O)(=O)c1ccc(C)cc1)C(=O)Nc1ccc(NC(C)=O)cc1 (centres undefined) | -17.2%
19 | CS(=O)(=O)c1ncc(Cl)c(C(=O)Nc2ccc(OC(F)F)cc2)n1 | -436%
20 | COc1ccccc1NC(=O)CN1C(=O)CCS(=O)(=O)c2ccccc21 | 49.8%
21 | Cc1noc(C)c1NC(=O)Nc1ccc2c(c1)C(=O)N([C@H](C)CO)C[C@@H](C)[C@H](CN(C)C(=O)Nc1ccccc1)OCCCC[C@@H](C)O2 | 2.09%
22 | CN1C[C@@H]2[C@H](c3ccccc31)[C@H](CO)N2Cc1ccccc1 | -1.19%

Row | Structure (SMILES) | rescue activity (ATP increase)
23 | Nc1nc(CSc2nnnn2-c2ccccc2)nc(N2CCCc3ccccc32)n1 | -0.398%
24 | COC(=O)c1c(C)noc1-c1cc(C)on1 | 21.9%
25 | C[C@@H]1CN([C@H](C)CO)C(=O)c2cc(NC(=O)Nc3ccc(F)cc3)ccc2O[C@@H](C)CCCCO[C@@H]1CN(C)S(=O)(=O)c1cccs1 | -1.09%
26 | COc1cccc(-c2cnc3c(c2)C(=O)N([C@H](C)CO)C[C@H](C)[C@H](CN(C)Cc2cccc(C)c2)O3)c1 | -22.6%
27 | C[C@@H]1CN([C@H](C)CO)C(=O)c2cc(NS(C)(=O)=O)ccc2O[C@@H](C)CCCCO[C@H]1CN(C)S(=O)(=O)c1ccc(Cl)cc1 | 15.7%
28 | COc1ccc(NC(=O)Nc2ccc3c(c2)C(=O)N([C@@H](C)CO)C[C@@H](C)[C@@H](CN(C)CC2CCCCC2)OCCCC[C@H](C)O3)cc1 | -15.9%
29 | Cc1cccc(Cn2c(N3CCCCC3C)nc3c2c(=O)[nH]c(=O)n3C)c1 (centres undefined) | 39.2%
30 | CCOCCn1c(N2CCN(c3ccc(OC)cc3)CC2)nc2c1c(=O)[nH]c(=O)n2C | -0.858%
31 | CCCCCn1c(N2CCC(C(N)=O)CC2)nc2c1c(=O)[nH]c(=O)n2C | 4.98%
32 | CCCCn1c(SCc2ccccn2)nc2c1c(=O)n(C)c(=O)n2C | 30.4%
33 | O=C(Nc1ccc2nn(-c3ccccc3)nc2c1)c1cccnc1 | -57.5%
34 | O=C(CSCc1ccc(Cl)cc1)N/N=C/c1ccccc1 | -13.5%
35 | C[C@@H]1CN([C@@H](C)CO)C(=O)Cc2cc(NC(=O)Nc3cccc4ccccc34)ccc2O[C@H]1CN(C)Cc1ccc(Oc2ccccc2)cc1 | 9.69%
36 | O=C(Nc1ccccc1Cl)NC1(C(=O)N2CCCCC2)CCCCC1 | 17%
37 | Cc1ccc(-c2cc(N)n(-c3ccc(C)cc3)n2)cc1 | -27%
38 | C=CCn1c(=O)/c(=C\c2ccsc2)s/c1=C(/C#N)C(=O)NCCN1CCOCC1 | -5.47%
39 | C[C@H]1CN([C@@H](C)CO)C(=O)c2cc(NS(=O)(=O)c3ccc(Cl)cc3)ccc2O[C@H]1CN(C)Cc1ccc(Oc2ccccc2)cc1 | 26.2%
40 | C[C@@H]1CCCCO[C@H](CN(C)C(=O)Nc2cccc3ccccc23)[C@H](C)CN([C@H](C)CO)C(=O)c2cc(NS(=O)(=O)c3ccc(Cl)cc3)ccc2O1 | 35.3%
41 | Cc1ccc(S(=O)(=O)Nc2ccc3c(c2)C(=O)N([C@@H](C)CO)C[C@H](C)[C@H](CN(C)Cc2ccc(C(F)(F)F)cc2)O3)cc1 | 28.9%
42 | C[C@@H]1CN([C@H](C)CO)C(=O)c2cc(NS(=O)(=O)c3ccc(Cl)cc3)ccc2O[C@H]1CN(C)C(=O)Nc1cccc2ccccc12 | 6.95% [at 21 µM]
43 | C[C@H]1CN([C@@H](C)CO)C(=O)c2cc(NC(=O)Nc3ccc(C(F)(F)F)cc3)ccc2O[C@@H]1CN(C)Cc1ccc(C(=O)Nc2ccccc2N)cc1 | 12.3% [at 18 µM]
44 | Cc1ccc(S(=O)(=O)Nc2ccc3c(c2)C(=O)N([C@@H](C)CO)C[C@H](C)[C@H](CN(C)Cc2ccc(C(=O)Nc4ccccc4N)cc2)O3)cc1 | -0.826% [at 16 µM]

— PubChem BioAssay AID624405 (Broad Institute, 2012)
